Experimental findings from the supplement of paper PMC7380943 are described below.

Each structure is given as a SMILES string.

The subject of assay [1] is CLZ3 (HCA2 human fibroblast dual HR-NHEJ reporter). Kind of assay: NHEJ repair efficiency (GFP+ cells) relative to control (log10 fold); higher = more non-homologous end joining. As to conditions: 5 µM; doxycycline 0.5 ug/mL.
Assay [2] shares this test system. Kind of assay: HR repair efficiency (tdTomato+ cells) relative to control (log10 fold); higher = more homologous recombination. The note with it: 5 µM; doxycycline 0.5 ug/mL.
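Wherever HR repair efficiency (tdTomato+ cells) relative to control is given: compound given one day before doxycycline, which switches on I-SceI endonuclease expression to create double-strand breaks within the integrated reporter.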
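Wherever NHEJ repair efficiency (GFP+ cells) relative to control is given: compound given one day ahead of doxycycline, which switches on I-SceI endonuclease to cut the chromosomally integrated reporter and create DSBs.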

On to `O=c1cc(-c2ccc(O)c(O)c2)oc2cc(O)c([C@@H]3O[C@H](CO)[C@@H](O)[C@H](O)[C@H]3O)c(O)c12` [Isoorientin], for which the “NHEJ repair efficiency (log10)” value in assay [1] was -0.0953. Besides, the “HR repair efficiency (log10)” value in assay [2] was determined as 0.00986.

For `O=Cc1ccc(CO)o1` [5-Hydroxymethylfurfural], the “NHEJ repair efficiency (log10)” value in assay [1] was -0.214. The “HR repair efficiency (log10)” value in assay [2] was found to be 0.0126.

Regarding `C[C@@H]1O[C@@H](O[C@H]2[C@H](OC(=O)[C@]34CCC(C)(C)C[C@H]3C3=CC[C@@H]5[C@@]6(C)C[C@H](O)[C@H](O[C@@H]7O[C@H](CO)[C@@H](O)[C@H](O[C@@H]8O[C@H](CO)[C@@H](O)[C@H](O)[C@H]8O)[C@H]7O)C(CO)(CO)[C@@H]6CC[C@@]5(C)[C@]3(C)C[C@H]4O)OC[C@H](O)[C@@H]2O)[C@H](O)[C@H](O)[C@H]1O[C@@H]1OC[C@@H](O)[C@H](O[C@@H]2OC[C@](O)(CO)[C@H]2O)[C@H]1O` [Platycodin D2], the “NHEJ repair efficiency (log10)” value in assay [1] is -0.00927. Besides, the “HR repair efficiency (log10)” value in assay [2] was -0.252.

Turning to `CC(/C=C/C=C(\C)C(=O)O[C@@H]1O[C@H](CO)[C@@H](O)[C@H](O)[C@H]1O)=C\C=C\C=C(C)\C=C\C=C(/C)C(=O)O[C@@H]1O[C@H](CO[C@@H]2O[C@H](CO)[C@@H](O)[C@H](O)[C@H]2O)[C@@H](O)[C@H](O)[C@H]1O` [Crocin Ii], the “NHEJ repair efficiency (log10)” value in assay [1] was -0.0199. In addition, the “HR repair efficiency (log10)” value in assay [2] was 0.0485.

Take `CC12CCC(CC1)C(C)(C)O2` [Eucalyptol]: in assay [1], the “NHEJ repair efficiency (log10)” value was 0.0692. The “HR repair efficiency (log10)” value in assay [2] was found to be 0.0216.

Consider `COc1cc(C[C@H](C)[C@H](C)Cc2ccc3c(c2)OCO3)ccc1O` [Anwuligan], for which, in assay [1], the “NHEJ repair efficiency (log10)” value came out at 0.0149. Moreover, the “HR repair efficiency (log10)” value in assay [2] worked out at 0.0747.

With `C[C@H](N)C(=O)O` [Alanine], in assay [1], the “NHEJ repair efficiency (log10)” value stood at 0.113. The “HR repair efficiency (log10)” value in assay [2] is -0.14.

On to `C[C@H](CCC(=O)O)[C@H]1CC[C@H]2[C@@H]3[C@H](O)C[C@@H]4C[C@H](O)CC[C@]4(C)[C@H]3CC[C@]12C` [Chenodeoxycholic Acid], for which the “NHEJ repair efficiency (log10)” value in assay [1] was -0.124. For the same molecule, the “HR repair efficiency (log10)” value in assay [2] was 0.00712.

Turning to `C=C1C2CCC3(C4C[C@H]5C6(CCC[C@@]5(C)CN(CC)C46)[C@H]3[C@H]2O)[C@@H]1O` [Bullatine A], the “NHEJ repair efficiency (log10)” value in assay [1] was -0.197. Moreover, in assay [2], the “HR repair efficiency (log10)” value is -0.165.

For the molecule `OCc1ccc(O[C@@H]2O[C@H](CO)[C@@H](O)[C@H](O)[C@H]2O)cc1` [Gastrodin], the “NHEJ repair efficiency (log10)” value in assay [1] was 0.113. Further, the “HR repair efficiency (log10)” value in assay [2] is 0.307.
